GRIN3A LBD mod: modulates the human NR3A ligand-binding domain; NR3A LBD differential scanning fluorimetry, Tm shift; 0% = protein alone, 100% = glycine-bound protein; Tm shift relative to glycine control, % at 25 µM; 340,000 compounds, 2.5% hits;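 active = melting temperature shift of at least 10% of the positive control shift, at one fixed dose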
ADAM10 inh: ADAM10 inhibition, QFRET primary screen; O14672; recombinant ADAM10, EDANS/DABCYL FRET peptide cleavage, 3 h; 370,000 compounds, 0.62% hits; inhibition, % at 7 µM; AID 720582;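 active = inhibition above a per-campaign cutoff equal to the mean of compounds falling between control-based bounds plus 3 SD, cut at about 20% in these data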;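 also: 0% = DMSO wells while the 100% control is not disclosed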
rCAG binder: r(CAG) repeat RNA binding. TO-PRO-1 dye displacement fluorescence. 370,000 compounds, 1.3% hits. inhibition, % at 3 µM;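 active = inhibition above the plate cutoff, the mean of all test compounds on that plate plus 3 SD, cut at about 35% in these data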;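 also: 0% = DMSO alone and 100% = 100 µM mitoxantrone as full dye displacement; higher means more dye released from RNA so lower well fluorescence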
ADAM17 inh: inhibits human ADAM17; 370,000 compounds, 0.83% hits; P78536; recombinant ADAM17, EDANS/DABCYL FRET peptide cleavage; inhibition, % at 6.95 µM; AID 720648;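 active = inhibition above the mean of compounds lying between control limits plus 3 SD, set per campaign, cut at about 8.5% in these data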;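 also: 0% = DMSO-only wells as the low control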
Target sequence (P78536 215-824 limits assumed): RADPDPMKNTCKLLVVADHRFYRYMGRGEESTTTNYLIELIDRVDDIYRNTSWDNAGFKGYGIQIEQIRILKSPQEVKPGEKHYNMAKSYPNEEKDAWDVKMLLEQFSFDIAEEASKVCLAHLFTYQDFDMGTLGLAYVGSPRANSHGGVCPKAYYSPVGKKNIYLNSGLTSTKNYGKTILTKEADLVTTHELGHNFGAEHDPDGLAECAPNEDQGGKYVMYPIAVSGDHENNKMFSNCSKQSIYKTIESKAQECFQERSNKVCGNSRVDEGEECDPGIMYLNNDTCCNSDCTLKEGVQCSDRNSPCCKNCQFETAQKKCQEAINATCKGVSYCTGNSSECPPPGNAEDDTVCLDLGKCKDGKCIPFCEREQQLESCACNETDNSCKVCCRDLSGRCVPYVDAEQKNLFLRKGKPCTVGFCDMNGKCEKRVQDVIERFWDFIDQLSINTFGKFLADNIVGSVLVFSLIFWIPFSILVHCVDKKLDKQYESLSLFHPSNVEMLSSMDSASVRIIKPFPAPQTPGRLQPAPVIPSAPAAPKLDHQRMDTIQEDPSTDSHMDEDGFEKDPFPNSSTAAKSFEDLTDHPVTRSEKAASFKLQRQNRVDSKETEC
proKLK7 act: activators of human kallikrein-7 zymogen; P49862; purified proKLK7, EDANS-DABCYL substrate fluorescence; 100% is mature enzyme control, 0% vehicle; activation, % at 7 µM; 370,000 compounds, 0.9% hits; AID 652039;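 active = activation above the mean of all tested compounds plus 3 SD, computed per campaign excluding outliers beyond control limits, cut at about 13% in these data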
AHR activator: activators of human aryl hydrocarbon receptor. P35869. 320,000 compounds, 2.5% hits. AHR-responsive luciferase reporter cells, luminescence. activation, % at 5 µM; in the data active = activation above about 47%;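 also: 0% = vehicle wells and 100% = reference agonist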
rCAG bind conf: r(CAG) RNA repeat binding, confirmation. shares compounds with rCAG binder. TO-PRO-1 dye displacement fluorescence. inhibition, % at 3 µM. 4,300 compounds, 70% hits. AID 652065;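 active = inhibition above a per-plate cutoff, the mean inhibition of sample wells plus 3 SD, cut at about 35% in these data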;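 also: loss of TO-PRO-1 fluorescence as compound displaces dye from 1x1 AA loop RNA; 0% = DMSO only wells and 100% = 100 µM mitoxantrone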
dCAG dye counter: counter-screen for rCAG RNA binders: DNA CAG dye complex inhibitors; shares compounds with rCAG binder; d(CAG) DNA oligo TO-PRO-1 dye displacement, fluorescence; inhibition, % at 3 µM; 4,300 compounds, 94% hits;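 active = inhibition above its plate's cutoff, the mean test-well inhibition plus 3 SD, cut at about 4.8% in these data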;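 also: 0% = DNA dye mix with DMSO and 100% = 100 µM mitoxantrone; hits displace the dye from DNA and so lower well fluorescence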
Numbers without * were called inactive; / = no result shown. Hits are enriched below; roughly 7% of the tested compounds scored in any of these assays.

SMILES | GRIN3A LBD mod | ADAM10 inh | rCAG binder | ADAM17 inh | proKLK7 act | AHR activator | rCAG bind conf | dCAG dye counter
O=C(Cn1nnc(-c2cccc(C(F)(F)F)c2)n1)NNS(=O)(=O)c1cccc(C(F)(F)F)c1 | 8.5 | -3.3 | 53.7* | -5.4 | 0.2 | -2.0 | 37.6* | 10.2*
Cc1ccc(-c2cc(C(=O)Nc3ccc(S(=O)(=O)Nc4ncccn4)cc3)[nH]n2)c(O)c1C | 10.2* | 8.8 | 61.5* | 0.9 | -0.1 | -2.3 | 53.4* | 19.3*
O=C(O)c1ccc(N/N=C/c2ccc(-c3ccccc3Cl)o2)cc1 | -4.7 | -18.0 | 64.7* | -10.1 | -1.1 | 3.7 | 41.4* | 11.3*
COc1cccc(N=Nc2c(=O)[nH]n3c(=O)c4c([nH]c23)CCC4)c1 | -0.1 | -1.1 | 38.8* | -0.8 | -0.3 | 2.1 | 33.6 | 7.6*
CC(/C=C/c1ccco1)=N\NC(=O)c1cc(C)[nH]n1 | -8.3 | -13.4 | 18.2 | -5.1 | 1.0 | 4.1 | / | /
c1ccc2c(c1)CCN(c1ncnc3c1[nH]c1ccccc13)C2 | -5.1 | -80.3 | 6.9 | -21.6 | -0.9 | -13.0 | / | /
Cc1nc2ccc(NC(=O)c3cc(S(=O)(=O)N4CCOCC4)ccc3C)cc2s1 | -1.1 | 2.9 | 2.0 | -1.9 | -0.6 | 4.2 | / | /
CC(C)c1ccc(Nc2ncccc2C(=O)O)cc1 | 8.9 | 7.4 | 9.7 | 0.5 | -0.3 | 10.2 | / | /
Cc1ccc(C(C)C)c(OCC(=O)NS(=O)(=O)c2ccc(Cl)cc2)c1 | -1.2 | -0.5 | 50.5* | -2.5 | -0.5 | 1.1 | 36.4* | 7.0*
COc1ccc(OC)c2c1C(=O)c1ccccc1C2=O | -2.2 | -1.3 | -13.3 | -0.7 | 0.0 | 22.1 | / | /
CCCn1c(SCC(=O)N2N=C3/C(=C/c4ccc(OC)cc4)CCCC3C2c2ccc(OC)cc2)n[nH]c1=O (stereo not given) | 0.9 | 3.5 | 11.9 | 4.8 | -2.4 | 0.4 | / | /
O=c1c2cc3cccnc3nc2ncn1Cc1cccs1 | / | -126.4 | 2.7 | -43.2 | 3.5 | / | / | /
Cc1noc(NS(=O)(=O)c2ccc(NC(=O)c3nn(-c4ccc(F)cc4)ccc3=O)cc2)c1C | -3.0 | -2.0 | 30.6 | -1.6 | 0.4 | 4.0 | / | /
c1coc(-c2nc(N=C3N=c4ccccc4=N3)[nH]c2-c2ccco2)c1 | / | -12.5 | 39.2* | 3.7 | -0.4 | / | 26.0 | 18.8*
O=C(O)c1cc(-c2ccc(/C=N/Nc3ccc(Cl)cc3)o2)ccc1Cl | -7.0 | -78.4 | 67.1* | -31.2 | -2.8 | 70.7* | 67.5* | 28.2*
CCCc1cc(-n2ccnc2)n2c(nc3ccccc32)c1C#N | -1.6 | -135.7 | -1.0 | -42.5 | 3.2 | 21.4 | / | /
Cc1cc(F)ccc1S(=O)(=O)Nc1ccccc1C(=O)Nc1ccc2[nH]c(=O)[nH]c2c1 | 8.6 | -9.1 | 61.0* | -7.7 | 0.0 | -2.8 | 63.4* | 25.9*
COC(=O)CSc1nnc(-c2n[nH]c3c2CCC3)n1N | / | -4.9 | 0.5 | -2.3 | 0.3 | / | / | /
O=C(Nc1nnc(-c2ccccc2Cl)o1)c1ccco1 | -0.2 | -2.3 | 2.3 | -4.5 | 0.6 | 11.5 | / | /
O=C(CCN1CCN(c2ccccc2)CC1)N/N=C/c1ccc(O)c(O)c1O | -1.8 | 0.0 | 56.5* | 0.4 | 1.4 | / | 45.0* | 20.9*
O=C(O)c1ccccc1-c1ccccc1C(=O)Nc1ccc2c(c1)[nH]c(=O)c1ccccc12 | -5.1 | -6.8 | 68.0* | -2.9 | 0.1 | 2.7 | 62.1* | 27.2*
CCn1c2ccccc2c2cc(C=Nn3c(-c4ccccc4C)n[nH]c3=S)ccc21 | / | -18.3 | 49.0* | -1.5 | 1.6 | / | 56.0* | 23.1*
CC1(O)C(=O)C2(C)C=CC1C1C(=O)N(c3ccccc3)C(=O)C12 (stereo not given) | / | -4.8 | 1.8 | -5.0 | 0.1 | / | / | /

Screening data from PubChem BioAssay.
